Reference: the supplement of paper PMC11624193, “Coupling cellular drug-target engagement to downstream pharmacology with CeTEAM” (Nature Communications, 2024)
Several values for one entry are separate records, joined by “and”; a condition that tells them apart may be missing. Identical values can stand only once. Counter-ions that a name gives are not always drawn. A number with no mark means an inactive call.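 Rule for the calls: active = log2 fold change beyond 2 SD from the library mean after excluding viability outliers; inactive = within 2 SD.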

target: PARP1 L713F-nLuc biosensor (HCT116) (UniProt P09874); experiment: PARP1 L713F-nLuc/akaLuc ratio relative to DMSO control (biosensor stabilization) (fold change); higher = more PARP1 biosensor stabilization (target engagement / stabilizer), active = hit call of the paper; settings: stock concentration (mM; final µM = stock mM x 1): 10; 24 h
Sequence (P09874 whole entry L713F, looked up): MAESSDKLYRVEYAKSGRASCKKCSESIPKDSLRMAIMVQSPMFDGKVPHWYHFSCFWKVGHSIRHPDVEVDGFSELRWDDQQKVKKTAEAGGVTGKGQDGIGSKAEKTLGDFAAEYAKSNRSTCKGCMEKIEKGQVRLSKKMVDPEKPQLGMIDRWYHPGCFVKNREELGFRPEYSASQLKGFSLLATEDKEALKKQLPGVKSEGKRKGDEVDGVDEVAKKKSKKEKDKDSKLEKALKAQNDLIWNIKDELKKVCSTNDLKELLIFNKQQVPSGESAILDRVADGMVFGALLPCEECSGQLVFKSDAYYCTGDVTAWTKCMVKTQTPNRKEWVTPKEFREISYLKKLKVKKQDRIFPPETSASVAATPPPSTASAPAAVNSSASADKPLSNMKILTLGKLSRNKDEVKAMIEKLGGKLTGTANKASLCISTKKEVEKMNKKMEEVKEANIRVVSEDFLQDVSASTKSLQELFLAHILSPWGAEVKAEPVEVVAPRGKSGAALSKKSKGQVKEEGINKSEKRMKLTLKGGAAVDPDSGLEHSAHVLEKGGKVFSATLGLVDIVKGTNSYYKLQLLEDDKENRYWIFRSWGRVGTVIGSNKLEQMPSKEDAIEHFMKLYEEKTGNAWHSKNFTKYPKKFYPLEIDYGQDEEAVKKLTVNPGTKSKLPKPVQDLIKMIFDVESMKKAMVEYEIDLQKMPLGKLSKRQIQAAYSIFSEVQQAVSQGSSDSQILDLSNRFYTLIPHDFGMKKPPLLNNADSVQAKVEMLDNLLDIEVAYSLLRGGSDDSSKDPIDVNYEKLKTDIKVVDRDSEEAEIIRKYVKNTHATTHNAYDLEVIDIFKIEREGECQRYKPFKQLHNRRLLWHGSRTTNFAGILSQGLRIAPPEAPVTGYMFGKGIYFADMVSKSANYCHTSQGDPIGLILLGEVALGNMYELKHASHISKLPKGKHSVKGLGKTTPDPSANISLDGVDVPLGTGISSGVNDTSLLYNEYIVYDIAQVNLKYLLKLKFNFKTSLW

Structure (SMILES)	PARP1 L713F-nLuc/akaLuc ratio
N[C@@H]1CCCN(c2c(/C=C3\SC(=O)NC3=O)cccc2-c2ccccc2)C1	0.726
O=C(NC[C@H](O)CN1CCc2ccccc2C1)c1cc(NC2COC2)ncn1	0.532 and 0.854
Nc1nc(OCc2cc(Br)cs2)c2ncn(CCCCCCCCO[C@@H]3O[C@H](CO)[C@@H](O)[C@H](O)[C@H]3O)c2n1 [O6BTG-octylglucoside]	0.863
COc1cc(Nc2ncc3c(n2)-c2ccc(Cl)cc2C(c2c(F)cccc2OC)=NC3)ccc1C(=O)O [Alisertib]	0.939
Cc1cc(Nc2cc(N3CCN(C)CC3)nc(Sc3ccc(NC(=O)C4CC4)cc3)n2)n[nH]1 [Tozasertib]	0.774
CCC1=C[C@@H]2CN(C1)Cc1c([nH]c3ccccc13)[C@@](C(=O)OC)(c1cc3c(cc1OC)N(C)[C@H]1[C@@](O)(C(=O)OC)[C@H](OC(C)=O)[C@]4(CC)C=CCN5CC[C@]31[C@@H]54)C2 [Vinorelbine Tartrate]	0.576
CC1(C)CN(C(=O)c2ccc(-c3cccc4nc(NC(=O)C5CC5)nn34)cc2)C1 [Solcitinib]	0.98
O=C(O)c1ccc(O)c2ncccc12	0.734
O=C(Nc1cccnc1)N1CCC(Cc2cccc(Oc3ccc(C(F)(F)F)cn3)c2)CC1	0.451
N#CC1(c2ccc(NC(=O)c3cccnc3NCc3ccncc3)cc2)CCCC1	0.967
CC[C@@](C)(Nc1ccnc(-c2c[nH]c3ncccc23)n1)C(=O)NCC(F)(F)F [Decernotinib]	0.707
